This is an account of results in PubChem BioAssay.

Test [1] concerns Plasmodium falciparum Sir2 (PF13_0152, Sir2A). Briefly: Plasmodium falciparum Sir2A binding compounds – biochemical, small-molecule microarray, 635 nm fluorescence, primary screen (AID 1098).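 Further: score merges spot fluorescence intensity with its signal-to-noise ratio.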 Particulars: fluorescence 635 nm, higher = more signal.
Test [2] can be described thus: probe aDKK1 binding to arrayed compounds – biochemical, biotinylated probe, 635/667 nm fluorescence, primary screen (AID 1099).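 Further: score merges 667nm spot fluorescence with signal to noise across triplicate slides.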 Particulars: small-molecule microarray, higher = more signal.
Test [3] in a line: probe aCHRDL2 binding to arrayed compounds – biochemical, biotinylated probe, 635/667 nm fluorescence, primary screen (AID 1100). Particulars: small-molecule microarray, higher = more signal.
Test [4] can be described thus: change in splice reporter luminescence, either direction, cell-based, HEK293, spliceosome inhibition project, primary screen (AID 1101).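 Further: HEK293 cells carrying a splicing-competent luciferase reporter gene; test concentration not given here.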 Particulars: HEK293 splicing luciferase reporter, 24 h, higher = more signal, called active from +8 up or from −8 down.
Test [5] deals with Fibroblast growth factor 10 (Homo sapiens) (UniProt O15520). Briefly: compounds binding fibroblast growth factor 10 – biochemical, small-molecule microarray, 635 nm fluorescence, primary screen (AID 1102). Particulars: FGF10 binding, fluorescence 635 nm, higher = more signal.
Sequence of Fibroblast growth factor 10 (Homo sapiens) (O15520 whole entry, looked up): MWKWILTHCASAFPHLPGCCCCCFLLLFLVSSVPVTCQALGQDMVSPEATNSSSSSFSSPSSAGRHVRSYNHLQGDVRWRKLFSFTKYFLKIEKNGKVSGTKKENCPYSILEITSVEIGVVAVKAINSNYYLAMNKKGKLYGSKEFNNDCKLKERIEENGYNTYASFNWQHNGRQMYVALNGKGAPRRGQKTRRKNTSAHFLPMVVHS
Test [6] deals with glycogen synthase kinase-3 (GSK3A per assay name; protocol says GSK3B). Briefly: compounds binding glycogen synthase kinase-3 – biochemical, small-molecule microarray, 635 nm fluorescence, GSK3A, primary screen (AID 1103). Further: the record names both GSK3A and GSK3B. The note with it: fluorescence 635 nm, higher = more signal.
The target in test [7] is Epidermal growth factor receptor (Homo sapiens) (UniProt P00533). Briefly: compounds binding epidermal growth factor receptor – biochemical, small-molecule microarray, 635 nm fluorescence, primary screen (AID 1104).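 Further: score merges 667 nm emission intensity with spot signal to noise over triplicate slides.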 The note with it: EGFR binding, higher = more signal.
Sequence of Epidermal growth factor receptor (Homo sapiens) (P00533 whole entry, looked up): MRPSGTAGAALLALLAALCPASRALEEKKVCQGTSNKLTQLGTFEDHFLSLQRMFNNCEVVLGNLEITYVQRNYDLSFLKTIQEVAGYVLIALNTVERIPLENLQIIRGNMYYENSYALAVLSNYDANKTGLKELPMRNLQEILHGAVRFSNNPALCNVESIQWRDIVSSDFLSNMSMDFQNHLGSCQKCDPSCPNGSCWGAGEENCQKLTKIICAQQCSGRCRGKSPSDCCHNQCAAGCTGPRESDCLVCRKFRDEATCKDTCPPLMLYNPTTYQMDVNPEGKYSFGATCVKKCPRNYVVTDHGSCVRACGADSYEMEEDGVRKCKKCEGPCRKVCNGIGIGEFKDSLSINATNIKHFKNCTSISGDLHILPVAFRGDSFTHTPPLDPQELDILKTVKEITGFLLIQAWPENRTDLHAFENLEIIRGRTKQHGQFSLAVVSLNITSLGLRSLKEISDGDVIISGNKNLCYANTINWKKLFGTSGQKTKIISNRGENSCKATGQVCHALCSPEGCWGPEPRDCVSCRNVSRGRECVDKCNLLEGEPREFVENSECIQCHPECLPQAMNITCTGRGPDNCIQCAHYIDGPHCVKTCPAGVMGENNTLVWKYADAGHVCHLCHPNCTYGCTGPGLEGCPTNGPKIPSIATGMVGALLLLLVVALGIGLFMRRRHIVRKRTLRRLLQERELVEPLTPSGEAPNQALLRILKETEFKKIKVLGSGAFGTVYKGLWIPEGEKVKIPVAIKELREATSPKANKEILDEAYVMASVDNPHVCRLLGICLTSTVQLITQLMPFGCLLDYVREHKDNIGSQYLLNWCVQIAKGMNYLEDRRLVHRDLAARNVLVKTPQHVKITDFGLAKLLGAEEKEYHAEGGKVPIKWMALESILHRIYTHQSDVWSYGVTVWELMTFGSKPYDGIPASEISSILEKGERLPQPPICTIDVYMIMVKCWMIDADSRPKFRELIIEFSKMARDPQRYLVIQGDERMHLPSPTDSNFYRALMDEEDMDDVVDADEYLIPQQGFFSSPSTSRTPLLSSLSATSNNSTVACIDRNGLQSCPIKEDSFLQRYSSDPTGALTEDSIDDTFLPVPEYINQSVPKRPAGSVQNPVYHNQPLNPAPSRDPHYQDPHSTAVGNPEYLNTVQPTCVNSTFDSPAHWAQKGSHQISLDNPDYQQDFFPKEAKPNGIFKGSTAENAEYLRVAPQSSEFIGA
For test [8], the target named is Follistatin-related protein 3 (Homo sapiens) (UniProt O95633). Briefly: compounds binding follistatin-related protein 3 – biochemical, small-molecule microarray, 635 nm fluorescence, primary screen (AID 1105).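 Further: score merges emission near 667 nm and signal to noise per printed spot across three slides.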 Particulars: FSTL3 binding, higher = more signal.
Sequence of Follistatin-related protein 3 (Homo sapiens) (O95633 whole entry, looked up): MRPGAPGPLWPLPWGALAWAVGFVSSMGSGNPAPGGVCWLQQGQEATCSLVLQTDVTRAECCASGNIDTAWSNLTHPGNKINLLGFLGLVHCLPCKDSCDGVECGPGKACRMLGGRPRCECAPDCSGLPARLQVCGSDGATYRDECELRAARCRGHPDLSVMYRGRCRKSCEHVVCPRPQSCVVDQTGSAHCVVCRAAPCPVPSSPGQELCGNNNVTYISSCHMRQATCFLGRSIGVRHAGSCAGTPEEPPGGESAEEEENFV
The target of test [9] is Dickkopf-related protein 1 (Homo sapiens) (UniProt O94907). Briefly: small molecules binding DKK1 protein – biochemical, small-molecule microarray, 635 nm fluorescence scan, primary screen (AID 1106).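 Further: score merges emission near 667 nm with signal to noise over three replicate slides.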 Particulars: higher = more signal.
Sequence of Dickkopf-related protein 1 (Homo sapiens) (O94907 whole entry, looked up): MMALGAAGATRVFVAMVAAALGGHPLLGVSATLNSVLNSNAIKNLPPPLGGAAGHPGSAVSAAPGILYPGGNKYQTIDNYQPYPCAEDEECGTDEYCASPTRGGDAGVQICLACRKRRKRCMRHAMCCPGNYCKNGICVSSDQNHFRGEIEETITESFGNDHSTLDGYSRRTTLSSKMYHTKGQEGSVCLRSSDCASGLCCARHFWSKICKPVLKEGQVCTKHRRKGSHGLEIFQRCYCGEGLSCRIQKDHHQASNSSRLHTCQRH
The test system of test [10] is Inhibin beta A chain (activin A). Briefly: small molecules binding activin A – biochemical, small-molecule microarray, 635 nm fluorescence scan, primary screen (AID 1107).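 Further: mouse activin A protein probed at 4.33 µg/mL on printed slides; score merges bound-protein fluorescence near 667 nm with spot signal-to-noise.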 Particulars: INHBA, higher = more signal.
Test [11] deals with Human papillomavirus type 1a protein E7 (residues 44-93). Briefly: small molecules binding HPV E7 44-93 – biochemical, small-molecule microarray, residues 44-93, 635 nm fluorescence, primary screen (AID 1108).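 Further: E7 fragment applied at 1 µg/mL in TBST for 1 h at 4 C; score combines spot fluorescence with its signal to noise ratio.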 The note with it: fluorescence 635 nm, higher = more signal.
The nature of test [12]: hepatitis C replication reporter changes, two-sided – Huh7 cells, luciferase reporter, HCV replication inhibitor project, primary screen (AID 1109).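 Further: huh7 hepatoma cells harbouring a luciferase neomycin HCV replicon reporter; luciferase luminescence as measure of HCV replicon replication; test concentration not given here.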 The note with it: Huh7 HCV replicon luciferase reporter, 48 h; higher = more signal.
Test [13] addresses Left-right determination factor 2 (Homo sapiens) (UniProt O00292). Briefly: small molecules binding LEFTY2 protein – biochemical, small-molecule microarray, 635 nm fluorescence scan, primary screen (AID 1110). Particulars: higher = more signal.
In test [14] the target is Calmodulin-1 (Homo sapiens) (UniProt P0DP23). Briefly: small molecules binding calmodulin-1 with EGTA – biochemical, small-molecule microarray, Cy5-labelled CALM1, profiling panel (AID 1111).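 Further: labelled calmodulin applied in Tris saline Tween buffer holding calcium plus EGTA and DTT.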 The note with it: Cy5-CALM1 binding fluorescence, higher = more signal.
The target is the same in test [15]. Briefly: small molecules binding Ca-loaded calmodulin-1 – biochemical, small-molecule microarray, Cy5-labelled CALM1, plus calcium, artefact control for SMM control-protein annotation, profiling panel (AID 1112).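 Further: score merges spot fluorescence with signal to noise from triplicate slides.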 The note with it: Cy5-CALM1 binding fluorescence, higher = more signal.
The nature of test [16]: probe aWnt5a binding to arrayed compounds – biochemical, biotinylated probe, 635/667 nm fluorescence, primary screen (AID 1113).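 Further: score merges 667 nm fluorescence intensity with signal-to-noise per printed feature.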 Particulars: small-molecule microarray, higher = more signal.
Test [17] in a line: probe aShh binding to arrayed compounds – biochemical, biotinylated probe, 635/667 nm fluorescence, primary screen (AID 1114).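 Further: probe is biotin-labelled aShh protein from a stem cell growth factor screen; measures binding of labelled protein to compounds printed on the slide; score merges feature fluorescence at 667 nm with signal-to-noise.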 The note with it: small-molecule microarray, higher = more signal.
The nature of test [18]: probe aNog binding to arrayed compounds – biochemical, biotinylated probe, 635/667 nm fluorescence, primary screen (AID 1115).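 Further: probe is biotinylated aNog protein used at 0.15 µg/mL for 1 h at 4 C; z-score combines 667 nm fluorescence of each spot with its signal to noise.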 Particulars: small-molecule microarray, higher = more signal.
Test [19] concerns the target Torsin-1A-interacting protein 1 (Homo sapiens) (UniProt Q5JTV8). Briefly: compound microarray binding of lysate hLAP1 – cell lysate, small-molecule microarray, COS7 lysate, 635/667 nm fluorescence, primary screen (AID 1116). The note with it: 635 nm fluorescence, higher = more signal.
For test [20], the target named is Alpha-bungarotoxin (Bungarus multicinctus) (UniProt P60615). Briefly: compounds binding labelled alpha-BTX control protein – biochemical, small-molecule microarray, Alexa647 label, 635/667 nm fluorescence, artefact control for SMM control protein annotation, profiling panel (AID 1117). The note with it: alpha-BTX-A647 binding fluorescence, higher = more signal.
Sequence of Alpha-bungarotoxin (Bungarus multicinctus) (P60615 whole entry, looked up): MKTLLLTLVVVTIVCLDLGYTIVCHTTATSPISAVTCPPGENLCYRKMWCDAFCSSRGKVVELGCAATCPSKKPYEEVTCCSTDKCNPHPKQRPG

Active and inactive are the calls of the source.

Sequence of Torsin-1A-interacting protein 1 (Homo sapiens) (Q5JTV8 whole entry, looked up): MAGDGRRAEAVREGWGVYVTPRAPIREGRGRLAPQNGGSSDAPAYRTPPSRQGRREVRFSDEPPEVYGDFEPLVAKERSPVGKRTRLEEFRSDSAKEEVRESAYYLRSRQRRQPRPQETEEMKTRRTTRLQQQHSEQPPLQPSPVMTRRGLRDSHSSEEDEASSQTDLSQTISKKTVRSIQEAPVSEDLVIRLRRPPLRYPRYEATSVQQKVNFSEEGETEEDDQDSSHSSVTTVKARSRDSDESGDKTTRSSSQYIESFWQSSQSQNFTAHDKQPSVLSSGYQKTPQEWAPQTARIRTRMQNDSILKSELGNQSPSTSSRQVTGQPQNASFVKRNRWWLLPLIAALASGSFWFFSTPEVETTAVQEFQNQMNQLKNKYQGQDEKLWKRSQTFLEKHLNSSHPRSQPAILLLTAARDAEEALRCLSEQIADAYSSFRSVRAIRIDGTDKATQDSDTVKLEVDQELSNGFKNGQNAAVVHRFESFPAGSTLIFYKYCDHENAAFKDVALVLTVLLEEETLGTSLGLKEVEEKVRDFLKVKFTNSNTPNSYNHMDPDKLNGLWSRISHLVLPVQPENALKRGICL
Sequence of Left-right determination factor 2 (Homo sapiens) (O00292 whole entry, looked up): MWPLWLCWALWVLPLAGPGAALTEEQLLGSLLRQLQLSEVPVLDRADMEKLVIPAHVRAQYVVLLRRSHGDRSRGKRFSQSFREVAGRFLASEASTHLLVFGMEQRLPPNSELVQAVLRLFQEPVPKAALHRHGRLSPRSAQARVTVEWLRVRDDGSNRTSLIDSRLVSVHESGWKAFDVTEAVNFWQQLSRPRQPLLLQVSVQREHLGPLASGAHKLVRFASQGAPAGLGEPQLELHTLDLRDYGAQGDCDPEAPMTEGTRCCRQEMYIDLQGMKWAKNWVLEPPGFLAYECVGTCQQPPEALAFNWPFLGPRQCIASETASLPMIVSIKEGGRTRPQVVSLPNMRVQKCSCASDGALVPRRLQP

Turning to `Cc1ccc(S[C@]2(C(=O)NCC(F)(F)F)CC(=O)N(C3CCCCC3)[C@@H]2c2ccc(CO)cc2I)cc1`, the composite z-score in test [1] came to 0.894; in test [2], 0.119; in test [3] it was 0.408; in test [5] it was 0.919; in test [6], 1.24; in test [7] it was 0.395. Further, the composite z-score stood at 0.914 in test [8]; 0.133 in test [9]; 0.469 in [10]; 1.42 in test [11]; 0.394 in [13]; 1.01 in [14]. In addition, the composite z-score in test [15] was -0.077; in test [16], -0.122; in test [17], 0.184; in test [18], -0.422; in test [19], 0.958; in test [20] it was 0.587. The z-score is -0.635 (inactive) in test [4] and -2.3 in test [12].
Regarding `O=C1O[C@H](c2ccccc2)[C@H](c2ccccc2)N2[C@H]1[C@@H](C(=O)O)[C@]1(C(=O)Nc3ccc(C#CC4=CCCCC4)cc31)[C@H]2c1ccc(O)cc1`, the composite z-score in test [1] was 1.37; in [2], -0.0007; in test [3], 0.0645; in test [5] it was 1.06; in test [6], 0.908; in [7], 0.23. Further, the composite z-score in [8] is 0.844; in test [9], 1.11; in [10], 0.855; in [11] it was 1.33; in test [13] it was 0.658; in test [14] it was -0.461. Besides, the composite z-score in test [15] was -0.283; in test [16] it was -0.0792; in test [17], 0.0284; in [18], -0.213; in [19] it was 0.499; in test [20] it was -0.188. Also, the results for the z-score in test [4] and in [12] were -0.824 (inactive) and -0.955, respectively.
Turning to `COCCOC(=O)N1C(=O)[C@@]2(c3cc(C#Cc4ccc(OC)cc4)ccc31)[C@H](c1ccc(O)cc1)N1[C@H](c3ccccc3)[C@H](c3ccccc3)OC(=O)[C@H]1[C@@H]2C(=O)N1CCCCCCC1`, the composite z-score in test [1] is 0.447; in [2], 1.81; in [3], 1.36; in test [5] it was 0.506; in test [6] it was -0.151; in test [7], -0.191. Moreover, the composite z-score in test [8] was 0.859; in [9], 0.423; in test [10] it was 1.31; in [11], 0.699; in test [13] it was 0.187; in test [14] it was 1.54. Moreover, the composite z-score in [15] was 0.946; in [16], -0.151; in test [17], 0.199; in test [18], 1.48; in test [19], 2.14; in test [20], 0.63. For the same compound, the z-score in test [4] is 1.5 (inactive); in test [12], -0.48.
In the case of `CC(C)C(CO)N1C(=O)[C@@H]2C3C(=O)OCCC/C=C\[C@H]3OC23C=CCN(C(C)(C)C)C(=O)[C@@H]13` (stereo not given in full), the composite z-score is 1.2 in test [1]; -0.456 in test [2]; -0.384 in test [3]; -0.598 in test [5]; 0.0664 in test [6]; -0.44 in [7]. Also, the composite z-score was -0.504 in test [8]; -0.268 in test [9]; 1.05 in [10]; -0.0297 in test [11]; -0.383 in test [13]; -0.903 in test [14]. Besides, the composite z-score is -0.804 in test [15]; -0.124 in [16]; 0.0141 in test [17]; -0.368 in [18]; -0.24 in test [19]; -1.54 in [20]. For the same compound, the z-score in [4] is 0.476 (inactive); in test [12], -0.57.
With `COc1ccc(CN(C2=CC[C@@]3(C(N)=O)C(=O)C(Cl)=C(Cl)C(=O)[C@@]3(C#N)C2)S(=O)(=O)c2ccc(Br)cc2)cc1`, the composite z-score in test [1] is -0.201; in test [2], 0.661; in [3], 0.84; in test [5], 0.0024; in test [6] it was -0.139; in test [7], -0.733. Also, the composite z-score is -0.0224 in test [8]; -1.28 in [9]; 1.03 in test [10]; 0.731 in [11]; -0.885 in [13]; 1.1 in [14]. Also, the composite z-score was 0.391 in test [15]; -0.11 in test [16]; -0.0769 in [17]; 0.784 in test [18]; 1.02 in test [19]; -0.181 in [20]. Further, the z-score was -2.69 (inactive) in [4] and -1.56 in test [12].
With `COC(=O)[C@@]1(Cc2ccc(OC)cc2)[C@H]2c3cc(C(=O)N(C)C)n(C[C@H](O)CO)c3C[C@H]2CN1C(=O)c1ccccc1`, the composite z-score in test [1] was 1.43; in test [2], 1.76; in test [3], 1.62; in test [5] it was 0.376; in test [6], 0.0885; in test [7], -0.107. The composite z-score in test [8] is 0.472; in test [9], -1.18; in [10], 1.39; in [11] it was -1.21; in [13], -0.415; in test [14] it was 2.33. In addition, the composite z-score in test [15] came out at 1.32; in test [16] it was 0.108; in [17], 0.86; in test [18] it was 2.14; in [19] it was 2.07; in test [20], 1.15. Further, the z-score was -0.872 (inactive) in [4] and -0.966 in test [12].
